Test results: PubChem BioAssay (NCI)
Compounds without any hit were thinned out: in the full panel of roughly 83,000, 20% have a hit.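 Interpretation: 100, growth as untreated; towards 0, rising growth inhibition; 0, no net growth; 0 to -100, cell death. Compounds scoring below 10 were considered active.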 Unmarked numbers belong to inactive results. Activity calls are given as the source filed them.

Columns and labels:
Test in all cases: NCI-60 one-dose screen, 48 h (100 = growth as untreated, 0 = no growth, -100 = all killed)
Settings in all cases: 10 µM unless noted
[1] = tested on: NCI-H23 lung
[2] = tested on: NCI-H226 lung
[3] = tested on: NCI-H322M lung
[4] = tested on: HOP-62 NSCLC
[5] = tested on: NCI-H460 lung
[6] = tested on: HOP-92 NSCLC
[7] = tested on: NCI-H522 lung
[8] = tested on: A549/ATCC NSCLC
[9] = tested on: 786-0 renal
[10] = tested on: COLO 205 colon
[11] = tested on: DU-145 prostate
[12] = tested on: MALME-3M melanoma
[13] = tested on: MDA-MB-231 breast
[14] = tested on: RXF 393 renal
[15] = tested on: SF-268 CNS
[16] = tested on: SF-295 CNS
[17] = tested on: SF-539 CNS
[18] = tested on: UACC-257 melanoma
[19] = tested on: M14 melanoma

Structure (SMILES)	growth [1]	growth [2]	growth [3]	growth [4]	growth [5]	growth [6]	growth [7]	growth [8]	growth [9]	growth [10]	growth [11]	growth [12]	growth [13]	growth [14]	growth [15]	growth [16]	growth [17]	growth [18]	growth [19]
CN(C)c1ccc(N=Nc2ccc(Br)cn2)c(O)c1	19.3%	7.29% (active)	21.1%	18.5%	3.96% (active)	50.3%	14.4%	10.3%	20.5%	7.48% (active)	24.7%	17.8%	34.1%	55.5%	16.8%	17.4%	-10.2% (active)	-11.5% (active)	-1.74% (active)
COc1cc2c(cc1O)CC[C@@H]1[C@@H]2CC[C@]2(C)[C@@H](OCCN(C)C)CC[C@@H]12	42.3%	76.5%	51.3%	59.9%	39.6%	48.6%	18.4%	66.5%	57.9%	58.8%	12.8%	16.7%	16.2%	52.4%	56.2%	-4.56% (active)	4.14% (active)	-18.2% (active)	0.0496% (active)
O=C(/C=C/c1ccc(C(F)(F)F)cc1)Nc1ccc(C=C2c3ccccc3C(=O)c3ccccc32)cc1	49.2%	67.8%	97.3%	78.8%	62.3%	55.6%	20.8%	44.6%	62.1%	66.5%	72.4%	76.6%	77.3%	68.4%	67.3%	59.2%	83.5%	35.1%	59.1%
COc1cc2c(cc1O)CC[C@@H]1[C@@H]2CC[C@]2(C)[C@@H](OCCCN(C)C)CC[C@@H]12	-30% (active)	9.47% (active)	-22.3% (active)	-57.8% (active)	-61.4% (active)	-18.2% (active)	-90.8% (active)	-33.7% (active)	-83.8% (active)	-71% (active)	-10.3% (active)	-76.1% (active)	-70.2% (active)	-88.3% (active)	-24.3% (active)	-79.8% (active)	-85% (active)	-77.4% (active)	-78.8% (active)
CC(C)CSc1nc(N)nc2c1ncn2C1OC(CO)C(O)C1O (configuration not stated)	106%	101%	101%	95.2%	104%	147%	92.6%	102%	121%	101%	115%	99.5%	104%	98.7%	99.9%	72.3%	94.7%	104%	116%
CSc1ccc(-c2ccccc(=O)c2O)cc1	21.9%	16.1%	19.5%	3.95% (active)	2.89% (active)	49.5%	24.1%	11.5%	8.4% (active)	22.6%	21%	15.6%	36.8%	39.3%	11.5%	19.4%	4.03% (active)	-4.11% (active)	-6.35% (active)
O=C(CCCCC(=O)N/N=C\c1ccccc1O)N/N=C\c1ccccc1O	58.4%	52.9%	27.5%	39.1%	12.2%	64.4%	46.4%	48.9%	19.6%	35.4%	45.1%	32.6%	50%	43.4%	40%	37.9%	19%	26%	20.9%
COc1ccc(O)c(N=Nc2nccs2)c1	87.9%	92.2%	91.4%	94.2%	101%	49.4%	88.2%	91.1%	70.6%	94.8%	94.9%	102%	39.3%	87.9%	67.9%	103%	96.8%	93.7%	105%
